Screens: PubChem BioAssay, National Center for Advancing Translational Sciences (NCATS)
Cruzain inh Det: qHTS Assay for Promiscuous and Specific Inhibitors of Cruzain (with detergent); Cruzipain (Trypanosoma cruzi), P25779; purified cruzain, Z-FR-AMC fluorescence, 0.01% Triton; Potency, µM, for the others: max response, negative = inhibition, hits mostly inhibitors; 0.43% of 200,000 active;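 note: plate controls were neutral wells for no effect and buffer without enzyme for full effect; nearly all actives have a fitted effect of over 40% in size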
Target sequence (P25779 123-467 limits assumed): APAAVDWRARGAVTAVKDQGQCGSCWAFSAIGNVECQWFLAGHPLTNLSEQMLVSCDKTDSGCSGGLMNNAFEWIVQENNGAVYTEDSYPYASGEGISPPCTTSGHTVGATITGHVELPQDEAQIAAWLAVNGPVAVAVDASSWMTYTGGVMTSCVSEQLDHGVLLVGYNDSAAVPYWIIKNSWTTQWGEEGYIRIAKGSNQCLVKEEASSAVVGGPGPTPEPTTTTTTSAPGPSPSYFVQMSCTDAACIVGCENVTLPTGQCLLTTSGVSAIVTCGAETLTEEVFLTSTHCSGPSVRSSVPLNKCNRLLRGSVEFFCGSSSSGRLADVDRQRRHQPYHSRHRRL
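Cysteine protease activity tested under reducing, mildly acidic conditions (100 mM sodium acetate pH 5.5, 5 mM DTT) plus 0.01% Triton X-100. Cruzain 1.5 nM; substrate Z-FR-AMC 2 uM; 15 min compound preincubation at room temperature.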
Cruzain noTriton: qHTS Assay for Promiscuous and Specific Inhibitors of Cruzain (without detergent); Potency, µM, inactives show max response, negative = inhibition, usual class: inhibitors; Cruzipain (Trypanosoma cruzi), P25779; 2.3% of 200,000 active; purified cruzain, Z-FR-AMC fluorescence, no detergent;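 note: plate controls were enzyme without inhibitor for no effect and buffer without enzyme for full effect; nearly all actives have a fitted effect of over 40% in size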
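Purified cruzain at 1.5 nM, pre-incubated 15 min with compound at room temperature in 100 mM sodium acetate pH 5.5, 5 mM DTT, 0.00005% Triton X-100. Reaction started with 2 uM Z-FR-AMC; AMC fluorescence increase over 60 s gives rate.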
* = called active by the depositor. Hits are enriched below; roughly 2.6% of the tested compounds scored in any of these assays. Calls come from the whole dose curve; as a rule, active = well fitted curve in the direction sought with a large enough effect; inconclusive = small, poorly fitted or top-dose-only effect, or another doubt; inactive = no such curve, though single readings can be large; an effect the other way counts as inactive or inconclusive. Potency is the fitted concentration of half-maximal effect.

What do the screens show for `COc1ccc(C)cc1NC(=O)C(OC(=O)CNC(=O)c1ccc(Oc2ccccc2)cc1)c1ccccc1` (stereo unspecified)?
Cruzain inh Det: -19%; Cruzain noTriton: inconclusive

What do the screens show for `COC(=O)C/C=C/[C@@H](C)[C@@H](/C=N/OCC[C@@H]1C=C[C@H](OC(C)=O)[C@@H](COC(C)=O)O1)NS(=O)(=O)c1ccc(C)cc1`?
Cruzain inh Det: -2%; Cruzain noTriton: inconclusive

How did CSc1ccc(Cl)c(C(=O)NCc2ccco2)c1 do in these assays?
Cruzain inh Det: inconclusive; Cruzain noTriton: 20µM*

How did CN1/C(=C\C(=S)NC(=O)c2ccc([N+](=O)[O-])cc2)C(C)(C)c2ccccc21 do in these assays?
Cruzain inh Det: -11%; Cruzain noTriton: inconclusive

Results for CC(=O)C1=C(O)C=C(c2ccco2)CC1c1ccco1 (stereo unspecified) ?
Cruzain inh Det: -8%; Cruzain noTriton: -19%

Results for CSc1cccc(-n2cc(-c3ccc4c(c3)OCO4)[nH]c2=O)c1 ?
Cruzain inh Det: -6%; Cruzain noTriton: 32µM*

What do the screens show for `Oc1ccc2ccccc2c1/C=N/n1cnnc1`?
Cruzain inh Det: -11%; Cruzain noTriton: -18%

What do the screens show for `O=C(O)C1NCCc2ccccc21` (stereo unspecified)?
Cruzain inh Det: 4%; Cruzain noTriton: 10%

What do the screens show for `COC(=O)C1CCN(S(=O)(=O)c2ccc(NC(C)=O)cc2)CC1`?
Cruzain inh Det: 3%; Cruzain noTriton: -3%

Results for CCOc1ccc(C(=O)OCC(=O)Nc2cc(C)on2)cc1OCC ?
Cruzain inh Det: 6%; Cruzain noTriton: 29%

How did Cc1cc(C)c(NC(=O)C2c3ccccc3Oc3ccccc32)c(C)c1 do in these assays?
Cruzain inh Det: 4%; Cruzain noTriton: 13µM*

What do the screens show for `COC(=O)c1sc(-c2ccccc2)cc1NC(=O)c1ccc(OC)cc1`?
Cruzain inh Det: -8%; Cruzain noTriton: inconclusive

Results for CCCCn1c(-c2ccc(Cl)cc2)nc2c(=O)n(C)c(=O)[nH]c21 ?
Cruzain inh Det: 9%; Cruzain noTriton: 5%

What do the screens show for `CCOCCCNC(=O)C1CCN(S(=O)(=O)N(CC(C)C)CC(C)C)CC1`?
Cruzain inh Det: 9%; Cruzain noTriton: inconclusive

What do the screens show for `CCOC(=O)c1cc(-c2ccccc2)sc1N`?
Cruzain inh Det: -12%; Cruzain noTriton: 25µM*

What do the screens show for `COc1ccc(C2c3[nH]c4ccc(OC)cc4c3CCN2C(=O)Nc2ccccc2)cc1` (stereo unspecified)?
Cruzain inh Det: -6%; Cruzain noTriton: 25µM*

What do the screens show for `N#Cc1c(N)nc(SCC(=O)NC2CCCCC2)c(C#N)c1-c1ccc(Cl)cc1`?
Cruzain inh Det: -3%; Cruzain noTriton: 16µM*

How did COc1ccc(NC(=O)C2CCN(S(=O)(=O)c3c(C)noc3/C=C/c3cccs3)CC2)cc1Cl do in these assays?
Cruzain inh Det: -4%; Cruzain noTriton: 10µM*

Results for CCOC(=O)c1c(N2C(=O)Nc3cc(Cl)c(Cl)cc3N2O)sc2c1CCCCC2 ?
Cruzain inh Det: 25µM*; Cruzain noTriton: 14%

What do the screens show for `CC1CCN(c2ccc(/C=N/n3nnnc3N)cc2[N+](=O)[O-])CC1`?
Cruzain inh Det: -1%; Cruzain noTriton: -10%

What do the screens show for `O=C(COc1cc(Cl)c(Cl)cc1Cl)NC(=O)Nc1ccc2c(c1)OCCO2`?
Cruzain inh Det: -2%; Cruzain noTriton: 20µM*

What do the screens show for `COc1ccc(OC)c(NC(=O)CSc2nc(=O)n(CCN(C)C)c3c2CCC3)c1`?
Cruzain inh Det: 0%; Cruzain noTriton: -4%

What do the screens show for `Cc1ccc(NC(=O)COC(=O)CNC(=O)c2ccc3ccccc3c2)c([N+](=O)[O-])c1`?
Cruzain inh Det: 7.1µM*; Cruzain noTriton: 3.2µM*

Results for Cc1cc(NC(=O)c2cc(-c3ccccc3C)nc3ccccc23)no1 ?
Cruzain inh Det: -7%; Cruzain noTriton: -14%

Results for Cn1cnc(S(=O)(=O)N2CCCC(C(=O)Nc3cccc(C#N)c3)C2)c1 (stereo unspecified) ?
Cruzain inh Det: 0%; Cruzain noTriton: -2%

Results for Cc1ccc(O)c(/C=N/NC(=O)C2=NNC(c3ccccc3)(c3ccccc3)C2)c1 ?
Cruzain inh Det: -15%; Cruzain noTriton: 13µM*

What do the screens show for `CCN(CC)CCCNC(=O)CCc1c(C)nc2c(c1C)c(=O)n(C)c(=O)n2C`?
Cruzain inh Det: 0%; Cruzain noTriton: -10%

What do the screens show for `COc1ccc(OC)c(S(=O)(=O)NCc2ccccc2)c1`?
Cruzain inh Det: -2%; Cruzain noTriton: -2%
